PubChem BioAssay AID652162 (Broad Institute, 2013)
About 840 (0.24%) of roughly 350,000 compounds were called active. The sample holds actives, similar compounds and a random draw of the others, so the mix is not that of the screen. Values without a mark were called inactive. Cut-off read from the data, not from the text of the source: active = inhibition above about 10%; inactive = the rest.

These compounds were tested against Toxin B (Clostridioides difficile) (UniProt P18177) (assay: TcdB glycohydrolase inhibitors, primary screen, biochemical, single point, plate reader (AID 652162)). Settings: TcdB glycohydrolase enzymatic assay, at 9.99 µM, hits give high values.
Sequence of Toxin B (Clostridioides difficile) (P18177 whole entry, looked up): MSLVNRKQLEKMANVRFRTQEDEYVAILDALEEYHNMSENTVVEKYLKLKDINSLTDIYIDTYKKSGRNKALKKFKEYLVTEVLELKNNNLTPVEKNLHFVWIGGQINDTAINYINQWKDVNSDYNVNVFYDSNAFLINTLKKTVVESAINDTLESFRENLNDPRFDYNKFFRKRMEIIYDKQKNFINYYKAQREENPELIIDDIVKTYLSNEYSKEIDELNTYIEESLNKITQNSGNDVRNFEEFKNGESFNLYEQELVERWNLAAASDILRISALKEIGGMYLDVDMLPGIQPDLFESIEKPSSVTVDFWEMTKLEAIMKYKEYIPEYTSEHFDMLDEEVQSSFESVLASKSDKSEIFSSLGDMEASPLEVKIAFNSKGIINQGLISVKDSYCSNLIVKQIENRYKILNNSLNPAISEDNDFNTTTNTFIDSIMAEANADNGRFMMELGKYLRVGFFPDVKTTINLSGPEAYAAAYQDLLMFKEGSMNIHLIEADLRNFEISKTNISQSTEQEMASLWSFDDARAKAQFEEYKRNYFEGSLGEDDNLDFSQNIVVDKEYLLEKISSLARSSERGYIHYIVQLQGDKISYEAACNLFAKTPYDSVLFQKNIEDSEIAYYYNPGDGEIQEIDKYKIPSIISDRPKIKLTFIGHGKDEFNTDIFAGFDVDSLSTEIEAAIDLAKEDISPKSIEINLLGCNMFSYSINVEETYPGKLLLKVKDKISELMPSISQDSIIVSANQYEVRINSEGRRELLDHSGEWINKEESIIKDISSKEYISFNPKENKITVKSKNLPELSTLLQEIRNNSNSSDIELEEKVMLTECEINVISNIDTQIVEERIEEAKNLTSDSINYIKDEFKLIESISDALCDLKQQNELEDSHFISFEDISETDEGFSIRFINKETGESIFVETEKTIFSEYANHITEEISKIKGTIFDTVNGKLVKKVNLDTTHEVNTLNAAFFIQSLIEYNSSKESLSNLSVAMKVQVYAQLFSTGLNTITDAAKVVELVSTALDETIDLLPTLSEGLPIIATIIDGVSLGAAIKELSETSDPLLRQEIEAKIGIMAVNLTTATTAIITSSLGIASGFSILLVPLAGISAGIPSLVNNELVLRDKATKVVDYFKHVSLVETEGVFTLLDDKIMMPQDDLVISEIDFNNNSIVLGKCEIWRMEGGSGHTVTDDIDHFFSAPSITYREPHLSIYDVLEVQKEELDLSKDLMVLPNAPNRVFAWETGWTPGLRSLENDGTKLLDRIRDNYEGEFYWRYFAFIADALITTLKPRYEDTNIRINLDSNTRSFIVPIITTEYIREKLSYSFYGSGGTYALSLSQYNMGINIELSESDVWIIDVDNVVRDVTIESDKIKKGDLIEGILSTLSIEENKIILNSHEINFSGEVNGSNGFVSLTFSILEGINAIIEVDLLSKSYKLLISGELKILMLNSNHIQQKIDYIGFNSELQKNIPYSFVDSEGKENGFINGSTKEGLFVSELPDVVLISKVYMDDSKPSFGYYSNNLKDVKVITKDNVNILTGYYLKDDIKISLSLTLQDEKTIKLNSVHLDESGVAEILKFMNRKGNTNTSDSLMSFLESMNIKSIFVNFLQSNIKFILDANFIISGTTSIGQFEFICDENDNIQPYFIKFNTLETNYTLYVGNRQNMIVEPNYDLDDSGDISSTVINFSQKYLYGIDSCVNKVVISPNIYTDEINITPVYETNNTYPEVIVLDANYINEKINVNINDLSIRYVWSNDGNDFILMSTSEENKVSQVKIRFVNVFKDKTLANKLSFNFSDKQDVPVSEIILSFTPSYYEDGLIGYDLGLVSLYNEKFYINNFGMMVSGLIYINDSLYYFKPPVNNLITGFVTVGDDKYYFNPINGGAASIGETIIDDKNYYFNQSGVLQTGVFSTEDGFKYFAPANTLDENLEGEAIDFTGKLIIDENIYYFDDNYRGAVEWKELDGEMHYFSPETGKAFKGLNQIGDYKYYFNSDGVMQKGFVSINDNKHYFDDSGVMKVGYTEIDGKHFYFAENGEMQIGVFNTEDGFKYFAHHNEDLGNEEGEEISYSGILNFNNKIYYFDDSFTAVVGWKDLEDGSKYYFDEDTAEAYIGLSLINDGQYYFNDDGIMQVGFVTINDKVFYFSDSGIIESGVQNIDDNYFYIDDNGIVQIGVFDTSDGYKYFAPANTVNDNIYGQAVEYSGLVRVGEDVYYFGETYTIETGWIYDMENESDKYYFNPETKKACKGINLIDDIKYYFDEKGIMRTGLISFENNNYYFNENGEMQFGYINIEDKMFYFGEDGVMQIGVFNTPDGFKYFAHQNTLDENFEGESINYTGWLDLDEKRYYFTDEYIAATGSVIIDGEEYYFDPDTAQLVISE

Question: How did the inhibition turn out when C[C@H](CO)N1C[C@H](C)[C@@H](CN(C)C(=O)Nc2cccc3ccccc23)Oc2c(NS(=O)(=O)c3ccccc3)cccc2C1=O was run?
Answer: Its inhibition is -1.06%.

Question: Which inhibition does the source give for O=C1C=CCCN1C(=O)/C=C/c1ccc(F)cc1 here?
Answer: Its inhibition is 0.919%.

Question: Which inhibition does the source give for C[C@H]1CN([C@@H](C)CO)C(=O)c2cc(C#Cc3ccccc3F)cnc2O[C@@H]1CN(C)C(=O)C1CC1 here?
Answer: Its inhibition is -2.35%.

Question: With O=C(C[C@@H]1C[C@@H]2c3cc(NS(=O)(=O)c4ccc(F)cc4)ccc3O[C@@H]2[C@H](CO)O1)NCc1cc(F)ccc1F as the compound, how does the inhibition read?
Answer: Its inhibition is -0.254%.

Question: CC(C)NC(=O)N(C)C[C@@H]1Oc2ccc(NS(=O)(=O)c3ccccc3)cc2C(=O)N([C@@H](C)CO)C[C@H]1C was tested. Which inhibition did it give?
Answer: The inhibition was 1%.

Question: For C/C=C/c1ccc([C@@H]2[C@@H](CO)N(C(=O)c3ccccc3)C23CN(C(C)=O)C3)cc1, which inhibition is on record?
Answer: Its inhibition is 1.41%.

Question: For CCOC(=O)C1=CCC(c2ccc(F)cc2)N(S(=O)(=O)c2ccc(C)cc2)C1 (stereo unspecified), which inhibition is on record?
Answer: The inhibition was 1.19%.

Question: Which inhibition does the source give for C[C@@H]1CN([C@@H](C)CO)C(=O)c2cc(-c3ccc(F)cc3)cnc2O[C@@H]1CN(C)Cc1ccc(C(=O)O)cc1 here?
Answer: Its inhibition is -1.74%.

Question: How did the inhibition turn out when CCCNC(=O)C[C@H]1C[C@@H]2c3cc(NC(=O)NC4CCCC4)ccc3O[C@@H]2[C@@H](CO)O1 was run?
Answer: The inhibition was -0.087%.

Question: With C[C@H](CO)N1C[C@H](C)[C@@H](CN(C)Cc2ccc(C(F)(F)F)cc2)Oc2ccc(NC(=O)CCC(F)(F)F)cc2C1=O as the compound, how does the inhibition read?
Answer: The inhibition was 0.866%.

Question: Which inhibition does the source give for N#Cc1ccc(OCC(=O)NC(=O)NC2CCS(=O)(=O)C2)cc1 (stereo unspecified) here?
Answer: The inhibition was -2.43%.

Question: COc1ccc(-c2ccc(OC(=O)NC3CCS(=O)(=O)C3)cc2)cc1 (stereo unspecified) was tested. Which inhibition did it give?
Answer: Its inhibition is 10.6% (active).

Question: CO[C@@H]1CN(C)C(=O)c2cc(NC(C)=O)ccc2OC[C@H](C)N(Cc2ccccc2F)C[C@@H]1C was tested. Which inhibition did it give?
Answer: The inhibition was -0.886%.

Question: COC(=O)CN1C(C)=Nc2ccc(Br)cc2C1c1ccccc1 (stereo unspecified) was tested. Which inhibition did it give?
Answer: The inhibition was 55.6% (active).

Question: O=C(c1cnccn1)N1CC(=O)N2[C@H](C1)[C@H](c1ccc(/C=C/c3ccccc3)cc1)[C@@H]2CO was tested. Which inhibition did it give?
Answer: The inhibition was 0.636%.

Question: How did the inhibition turn out when O=C(N/C(=C\c1ccc(F)cc1)C(=O)N1CCCCCC1)c1ccccc1 was run?
Answer: Its inhibition is 1.06%.

Question: C[C@@H]1CN([C@@H](C)CO)S(=O)(=O)c2ccc(/C=C/c3ccccc3)cc2O[C@H]1CN(C)C(=O)Nc1cc(F)ccc1F was tested. Which inhibition did it give?
Answer: The inhibition was -0.621%.

Question: With CNC[C@H]1Oc2cc(-c3ccc(C(=O)N(C)C)cc3)ccc2S(=O)(=O)N([C@@H](C)CO)C[C@@H]1C as the compound, how does the inhibition read?
Answer: Its inhibition is -0.097%.

Question: Which inhibition does the source give for C[C@@H]1CN([C@H](C)CO)C(=O)c2cc(NC(=O)Nc3cccc4ccccc34)ccc2O[C@H]1CN(C)C(=O)Nc1ccccc1 here?
Answer: The inhibition was -0.695%.

Question: For Cc1ccc(C)c(OCC(=O)NNC(=O)C2CCC2)c1, which inhibition is on record?
Answer: Its inhibition is 1.49%.

Question: Which inhibition does the source give for O=C(C[n+]1ccccc1)N/N=C/c1ccc(O)cc1 here?
Answer: The inhibition was 11.1% (active).

Question: With O=C(Cc1ccccc1)N1C[C@@H]2[C@H](c3ccccc31)[C@@H](CO)N2C(=O)Nc1ccc(F)cc1 as the compound, how does the inhibition read?
Answer: The inhibition was 1.65%.

Question: For CC(OC(=O)c1cccnc1Cl)C(=O)NC1CCCCC1 (stereo unspecified), which inhibition is on record?
Answer: Its inhibition is 15.9% (active).

Question: For COC(=O)[C@@H]1[C@@H](CO)[C@@H]2Cn3c(ccc(-c4ccc(OC)cc4)c3=O)[C@@H]2N1C, which inhibition is on record?
Answer: Its inhibition is -0.952%.

Question: C[C@H](CO)N1C[C@H](C)[C@H](CN(C)S(=O)(=O)c2cccs2)Oc2ccc(NC(=O)Nc3ccccc3)cc2C1=O was tested. Which inhibition did it give?
Answer: Its inhibition is -11.1%.

Question: COCC(=O)Nc1ccc2c(c1)[C@H]1C[C@H](CC(=O)NCc3ccc(OC)cc3)O[C@@H](CO)[C@H]1O2 was tested. Which inhibition did it give?
Answer: Its inhibition is 1.91%.

Question: CN1C(=O)c2cc(NC(=O)c3ccccc3)ccc2OC[C@@H]2O[C@H](CC(=O)NCC3CC3)CC[C@@H]21 was tested. Which inhibition did it give?
Answer: The inhibition was 0.093%.

Question: Which inhibition does the source give for C=CCn1c(SCc2ccccc2)nc2c1c(=O)[nH]c(=O)n2C here?
Answer: The inhibition was 1.32%.

Question: CCOC(=O)C1CCN(Cc2c(C(=O)N3CCOCC3)nc3c(C)cccn23)CC1 was tested. Which inhibition did it give?
Answer: Its inhibition is 1.15%.

Question: For COCC(=O)N1C[C@H]2[C@@H](c3ccccc31)[C@@H](CO)N2C(=O)NC(C)C, which inhibition is on record?
Answer: The inhibition was -0.399%.

Question: Which inhibition does the source give for O=C(C[C@@H]1C[C@@H]2c3cc(NC(=O)c4ccc5c(c4)OCO5)ccc3O[C@@H]2[C@@H](CO)O1)NCc1ccc(Cl)cc1 here?
Answer: The inhibition was 1.53%.

Question: Which inhibition does the source give for COCCN(Cc1nc(-c2ccc(C(F)(F)F)cc2)no1)C(C)C here?
Answer: Its inhibition is 1.49%.

Question: C[C@@H]1CN([C@H](C)CO)C(=O)c2cc(NC(=O)NC3CCCCC3)ccc2O[C@@H](C)CCCCO[C@H]1CN(C)C(=O)Nc1ccccc1 was tested. Which inhibition did it give?
Answer: The inhibition was 0.722%.

Question: With O=C(C[C@H]1CC[C@@H]2[C@H](COC[C@@H](O)CN2CC2CC2)O1)NCC1CC1 as the compound, how does the inhibition read?
Answer: Its inhibition is -1.35%.

Question: For CO[C@H]1CN(C)C(=O)c2cc(NC(=O)c3cc(C)on3)ccc2OC[C@@H](C)N(C(C)=O)C[C@H]1C, which inhibition is on record?
Answer: The inhibition was -0.186%.

Question: CCOC(=O)C1=CC[C@@H](c2ccncc2)N(S(=O)(=O)c2ccc(C)cc2)C1 was tested. Which inhibition did it give?
Answer: Its inhibition is 3.35%.

Question: For O=C(CC(=O)c1cccnc1)c1ccccc1, which inhibition is on record?
Answer: The inhibition was 0.622%.

Question: For O=C(Nc1cccc(Cl)c1)N[C@H]1CC[C@H](CCNC(=O)C2CCOCC2)O[C@H]1CO, which inhibition is on record?
Answer: Its inhibition is 0.073%.

Question: For O=C(COC(=O)c1cccnc1Cl)NC(=O)NC1CCCCC1, which inhibition is on record?
Answer: The inhibition was 1.25%.

Question: With COCCNC(=O)[C@@H]1[C@@H](CO)[C@@H]2Cn3c(ccc(-c4ccccc4F)c3=O)[C@@H]2N1C(=O)C1CC1 as the compound, how does the inhibition read?
Answer: Its inhibition is -1.01%.

Question: With O=C(C[C@@H]1CC[C@@H]2[C@H](COC[C@H](O)CN2CC2CCOCC2)O1)NCC1CCCCC1 as the compound, how does the inhibition read?
Answer: The inhibition was 0.565%.

Question: With COc1cccc(-n2c(=S)sc3c(=O)n(-c4ccccc4OC)c(SCC4OCCO4)nc32)c1 as the compound, how does the inhibition read?
Answer: Its inhibition is 1.51%.

Question: With CC(C)NC(=O)Nc1ccc2c(c1)C(=O)N([C@@H](C)CO)C[C@H](C)[C@@H](CN(C)C)O2 as the compound, how does the inhibition read?
Answer: The inhibition was 0.811%.

Question: How did the inhibition turn out when Nc1nnn(CC(=O)N/N=C/c2ccccc2)n1 was run?
Answer: Its inhibition is 1.05%.

Question: How did the inhibition turn out when COc1ccc(NC(=O)N(C)C[C@H]2Oc3cc(-c4ccncc4)ccc3S(=O)(=O)N([C@@H](C)CO)C[C@H]2C)cc1 was run?
Answer: The inhibition was 0.138%.

Question: For C[C@@H]1CCCCO[C@@H](CN(C)C(=O)NC2CCCCC2)[C@@H](C)CN([C@@H](C)CO)C(=O)c2cc(NC(=O)C3CCCCC3)ccc2O1, which inhibition is on record?
Answer: The inhibition was 0.287%.
